Experimental data taken from PubChem BioAssay (NCI).
This is part of a sample that, as a whole, favours compounds with a hit. Of some 83,000 tested, about 20% had one in any assay.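 Interpretation: 100, growth as untreated; towards 0, rising growth inhibition; 0, no net growth; 0 to -100, cell death. Compounds scoring below 10 were considered active.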 The source made the active and inactive calls.

Assays:
Test in all cases: NCI-60 one-dose screen, 48 h (100 = growth as untreated, 0 = no growth, -100 = all killed)
Conditions in all cases: 10 µM unless noted
SR leukemia = tested on: SR leukemia
RPMI-8226 leukemia = tested on: RPMI-8226 leukemia
OVCAR-8 ovarian = tested on: OVCAR-8 ovarian
OVCAR-5 ovarian = tested on: OVCAR-5 ovarian
OVCAR-4 ovarian = tested on: OVCAR-4 ovarian
SK-OV-3 ovarian = tested on: SK-OV-3 ovarian
IGROV1 ovarian = tested on: IGROV1 ovarian
OVCAR-3 ovarian = tested on: OVCAR-3 ovarian
HS 578T breast = tested on: HS 578T breast
MDA-MB-435 melanoma = tested on: MDA-MB-435 melanoma
SW-620 colon = tested on: SW-620 colon
MCF7 breast = tested on: MCF7 breast
HCT-116 colon = tested on: HCT-116 colon
HCC-2998 colon = tested on: HCC-2998 colon
T-47D breast = tested on: T-47D breast
BT-549 breast = tested on: BT-549 breast
KM12 colon = tested on: KM12 colon
NCI/ADR-RES ovarian = tested on: NCI/ADR-RES ovarian

Measured: growth

CC(C)C1CCC(C)C(O)C1 (stereo not given)
inactive: SR leukemia 96.1% | RPMI-8226 leukemia 101% | OVCAR-8 ovarian 99.1% | OVCAR-5 ovarian 108% | OVCAR-4 ovarian 108% | SK-OV-3 ovarian 106% | IGROV1 ovarian 104% | OVCAR-3 ovarian 105% | HS 578T breast 93.5% | MDA-MB-435 melanoma 93.5% | SW-620 colon 98% | MCF7 breast 100% | HCT-116 colon 111% | HCC-2998 colon 109%

COC(=O)c1ccccc1C(=O)c1c(C)cc(C)cc1C
inactive: SR leukemia 79.6% | RPMI-8226 leukemia 93.5% | OVCAR-8 ovarian 101% | OVCAR-5 ovarian 101% | OVCAR-4 ovarian 99.9% | SK-OV-3 ovarian 102% | IGROV1 ovarian 98.5% | OVCAR-3 ovarian 103% | HS 578T breast 100% | T-47D breast 88.8% | BT-549 breast 106% | MDA-MB-435 melanoma 97.6% | MCF7 breast 102% | HCT-116 colon 99.7% | HCC-2998 colon 94.4% | KM12 colon 102%

N=C(N)c1nn(C2OC(CO)C(O)C2O)c2nc[nH]c(=O)c12 (stereo not given)
inactive: OVCAR-5 ovarian 30.2% | IGROV1 ovarian 21.8%
active: SR leukemia -22.7% | RPMI-8226 leukemia -19% | OVCAR-8 ovarian 7.8% | OVCAR-4 ovarian -6.89% | SK-OV-3 ovarian -15.7% | OVCAR-3 ovarian -51.9% | NCI/ADR-RES ovarian -10.4% | T-47D breast -14.6% | BT-549 breast -14.8% | MDA-MB-435 melanoma -49.5% | SW-620 colon -4.15% | MCF7 breast 4.19% | HCT-116 colon -80.3% | HCC-2998 colon -22.8%

Cc1[nH]n(-c2ccccc2)c(=O)c1C=NC(=S)C(N)=S
inactive: SR leukemia 89.9% | RPMI-8226 leukemia 94.6% | OVCAR-8 ovarian 99.9% | OVCAR-5 ovarian 109% | OVCAR-4 ovarian 104% | SK-OV-3 ovarian 96% | IGROV1 ovarian 112% | OVCAR-3 ovarian 108% | HS 578T breast 92.1% | T-47D breast 102% | BT-549 breast 108% | MDA-MB-435 melanoma 109% | MCF7 breast 100% | HCT-116 colon 89.5% | HCC-2998 colon 102% | KM12 colon 103%

Cc1ccc(NCN2C(=O)c3ccccc3C2=O)c(C)n1
inactive: SR leukemia 119% | RPMI-8226 leukemia 105% | OVCAR-8 ovarian 99.6% | OVCAR-5 ovarian 111% | OVCAR-4 ovarian 119% | SK-OV-3 ovarian 113% | IGROV1 ovarian 112% | OVCAR-3 ovarian 130% | HS 578T breast 110% | T-47D breast 119% | BT-549 breast 108% | MDA-MB-435 melanoma 105% | SW-620 colon 108% | MCF7 breast 112% | HCT-116 colon 101% | HCC-2998 colon 106% | KM12 colon 99.5%

Cc1ccc2nc(-c3ccc(N=Cc4ccccc4O)cc3)sc2c1
active: HCC-2998 colon -12.3%
inactive: SR leukemia 88.8% | RPMI-8226 leukemia 70.8% | OVCAR-8 ovarian 87.5% | OVCAR-5 ovarian 92.2% | OVCAR-4 ovarian 78.6% | SK-OV-3 ovarian 115% | IGROV1 ovarian 64% | OVCAR-3 ovarian 84.8% | HS 578T breast 102% | T-47D breast 69% | MDA-MB-435 melanoma 105% | SW-620 colon 97.8% | MCF7 breast 77.1% | HCT-116 colon 79.2% | KM12 colon 99.2%

C=C(C)COc1ccc(C(C)(C)C)cc1
inactive: SR leukemia 96.3% | RPMI-8226 leukemia 104% | OVCAR-8 ovarian 95.4% | OVCAR-5 ovarian 106% | OVCAR-4 ovarian 103% | SK-OV-3 ovarian 95.9% | IGROV1 ovarian 112% | OVCAR-3 ovarian 102% | HS 578T breast 90.1% | NCI/ADR-RES ovarian 107% | MDA-MB-435 melanoma 93.4% | SW-620 colon 101% | MCF7 breast 98.5% | HCT-116 colon 96% | HCC-2998 colon 111% | KM12 colon 103%

O=C(CCCl)OCCOc1ccccc1
inactive: SR leukemia 94.5% | RPMI-8226 leukemia 53.6% | OVCAR-8 ovarian 102% | OVCAR-5 ovarian 109% | OVCAR-4 ovarian 102% | SK-OV-3 ovarian 100% | IGROV1 ovarian 104% | OVCAR-3 ovarian 104% | NCI/ADR-RES ovarian 106% | T-47D breast 96% | BT-549 breast 116% | MDA-MB-435 melanoma 110% | SW-620 colon 107% | MCF7 breast 92.1% | HCT-116 colon 118% | HCC-2998 colon 108% | KM12 colon 102%

C=C1SC(=Nc2c(C)cccc2C)N(c2nc(Cl)nc(Cl)n2)C12CCCCC2
inactive: SR leukemia 81.4% | RPMI-8226 leukemia 99.8% | OVCAR-8 ovarian 98.8% | OVCAR-5 ovarian 118% | OVCAR-4 ovarian 101% | SK-OV-3 ovarian 99% | IGROV1 ovarian 97.4% | OVCAR-3 ovarian 101% | HS 578T breast 113% | T-47D breast 101% | BT-549 breast 91.6% | MDA-MB-435 melanoma 93.5% | SW-620 colon 112% | MCF7 breast 103% | HCT-116 colon 93.7% | HCC-2998 colon 111% | KM12 colon 103%

CS(=O)(=O)c1ccc(/C=C\C(=O)O)cc1
inactive: SR leukemia 62.3% | RPMI-8226 leukemia 98.8% | OVCAR-8 ovarian 104% | OVCAR-5 ovarian 105% | OVCAR-4 ovarian 98.2% | SK-OV-3 ovarian 106% | IGROV1 ovarian 120% | OVCAR-3 ovarian 102% | HS 578T breast 81.7% | T-47D breast 103% | BT-549 breast 102% | MDA-MB-435 melanoma 101% | SW-620 colon 81.5% | MCF7 breast 95.8% | HCT-116 colon 93.7% | HCC-2998 colon 110% | KM12 colon 94%

COc1ccc(C(=O)C(=O)c2ccccc2)cc1
inactive: SR leukemia 95.9% | RPMI-8226 leukemia 103% | OVCAR-8 ovarian 105% | OVCAR-5 ovarian 101% | OVCAR-4 ovarian 100% | SK-OV-3 ovarian 103% | IGROV1 ovarian 102% | OVCAR-3 ovarian 108% | NCI/ADR-RES ovarian 104% | T-47D breast 104% | BT-549 breast 112% | MDA-MB-435 melanoma 95.1% | SW-620 colon 100% | MCF7 breast 103% | HCT-116 colon 105% | HCC-2998 colon 104%

CCCCCC#CC(=O)O
inactive: SR leukemia 97.7% | RPMI-8226 leukemia 99.7% | OVCAR-8 ovarian 98.3% | OVCAR-5 ovarian 105% | OVCAR-4 ovarian 103% | SK-OV-3 ovarian 102% | IGROV1 ovarian 100% | OVCAR-3 ovarian 123% | NCI/ADR-RES ovarian 119% | T-47D breast 85.2% | BT-549 breast 64.1% | MDA-MB-435 melanoma 107% | SW-620 colon 104% | MCF7 breast 95.4% | HCT-116 colon 112% | HCC-2998 colon 113% | KM12 colon 121%

CC(=O)Oc1c(Cl)cccc1-c1ccccc1
inactive: SR leukemia 99.9% | RPMI-8226 leukemia 99.3% | OVCAR-8 ovarian 100% | OVCAR-5 ovarian 108% | OVCAR-4 ovarian 110% | SK-OV-3 ovarian 104% | IGROV1 ovarian 102% | OVCAR-3 ovarian 103% | HS 578T breast 90.7% | NCI/ADR-RES ovarian 97.3% | MDA-MB-435 melanoma 104% | SW-620 colon 96.4% | MCF7 breast 101% | HCT-116 colon 101% | HCC-2998 colon 102% | KM12 colon 104%

COc1cccc(C(=O)O)c1OC
inactive: SR leukemia 101% | RPMI-8226 leukemia 101% | OVCAR-8 ovarian 101% | OVCAR-5 ovarian 85.9% | OVCAR-4 ovarian 95% | SK-OV-3 ovarian 91.6% | IGROV1 ovarian 99.4% | OVCAR-3 ovarian 106% | HS 578T breast 88.9% | NCI/ADR-RES ovarian 99.4% | MDA-MB-435 melanoma 90.9% | SW-620 colon 100% | MCF7 breast 87.2% | HCT-116 colon 103% | HCC-2998 colon 98.6% | KM12 colon 101%

CN1CCN(C(=S)S)CC1
inactive: SR leukemia 104% | RPMI-8226 leukemia 102% | OVCAR-8 ovarian 109% | OVCAR-5 ovarian 106% | OVCAR-4 ovarian 127% | SK-OV-3 ovarian 111% | IGROV1 ovarian 74.4% | OVCAR-3 ovarian 115% | NCI/ADR-RES ovarian 108% | T-47D breast 93% | BT-549 breast 108% | MDA-MB-435 melanoma 109% | SW-620 colon 114% | MCF7 breast 99.3% | HCT-116 colon 107% | HCC-2998 colon 107% | KM12 colon 107%

Oc1ccc(N=Cc2ccc(OCc3ccccc3)cc2)cc1
inactive: SR leukemia 97.4% | RPMI-8226 leukemia 96.7% | OVCAR-8 ovarian 96.3% | OVCAR-5 ovarian 111% | OVCAR-4 ovarian 95.2% | SK-OV-3 ovarian 112% | IGROV1 ovarian 108% | OVCAR-3 ovarian 103% | HS 578T breast 104% | T-47D breast 103% | BT-549 breast 84.6% | MDA-MB-435 melanoma 88.4% | SW-620 colon 96.1% | MCF7 breast 99.1% | HCT-116 colon 106% | HCC-2998 colon 112% | KM12 colon 92.8%

O=C(Nc1cccc(Cl)c1)c1ccc(Cl)cc1Cl
inactive: SR leukemia 81.4% | RPMI-8226 leukemia 84.5% | OVCAR-8 ovarian 97.4% | OVCAR-5 ovarian 95.8% | OVCAR-4 ovarian 107% | SK-OV-3 ovarian 95% | IGROV1 ovarian 107% | OVCAR-3 ovarian 98% | HS 578T breast 92.7% | NCI/ADR-RES ovarian 103% | MDA-MB-435 melanoma 89.1% | MCF7 breast 83.3% | HCT-116 colon 89% | HCC-2998 colon 106% | KM12 colon 85.1%

NNc1ncccn1
inactive: SR leukemia 98.2% | RPMI-8226 leukemia 108% | OVCAR-8 ovarian 108% | OVCAR-5 ovarian 108% | OVCAR-4 ovarian 101% | SK-OV-3 ovarian 105% | IGROV1 ovarian 111% | OVCAR-3 ovarian 101% | HS 578T breast 91.5% | MDA-MB-435 melanoma 91% | SW-620 colon 94.7% | MCF7 breast 101% | HCT-116 colon 98.1% | HCC-2998 colon 102% | KM12 colon 101%

CCCC(=O)c1cccs1
inactive: SR leukemia 95.8% | RPMI-8226 leukemia 105% | OVCAR-8 ovarian 107% | OVCAR-5 ovarian 100% | OVCAR-4 ovarian 103% | SK-OV-3 ovarian 103% | IGROV1 ovarian 110% | OVCAR-3 ovarian 107% | HS 578T breast 95.2% | T-47D breast 86.6% | BT-549 breast 101% | MDA-MB-435 melanoma 104% | SW-620 colon 101% | MCF7 breast 94.3% | HCT-116 colon 100% | HCC-2998 colon 99.8% | KM12 colon 105%

S=c1nc(-c2ccccn2)c(-c2ccccn2)n[nH]1
inactive: SR leukemia 99.2% | RPMI-8226 leukemia 112% | OVCAR-8 ovarian 103% | OVCAR-5 ovarian 111% | OVCAR-4 ovarian 108% | SK-OV-3 ovarian 112% | IGROV1 ovarian 103% | OVCAR-3 ovarian 107% | HS 578T breast 105% | T-47D breast 93.9% | BT-549 breast 101% | MDA-MB-435 melanoma 110% | SW-620 colon 106% | MCF7 breast 96.9% | HCT-116 colon 100% | HCC-2998 colon 99.5% | KM12 colon 97.4%
